Screens from PubChem BioAssay.
A selection: hits, their analogues and other compounds. The true share with any hit is near 2.4%.
Rango-impB inh = qHTS Assay for Inhibitors of Rango (Ran-regulated importin-beta cargo) - Importin beta complex formation; Importin subunit beta-1 (Homo sapiens), Q14974; Rango CFP/YFP FRET sensor + importin beta, 45 min; Potency, µM (titrated, usually from 92.2 µM), inactives show top-dose inhibition of complex formation; 0.031% of 340,000 active; AID 540263, 2011; calls by dose curve;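 note: 0% = DMSO wells and 100% = buffer wells lacking importin beta; nearly all actives have a fitted effect of over 15% in size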
Target sequence (Q14974 whole entry, looked up): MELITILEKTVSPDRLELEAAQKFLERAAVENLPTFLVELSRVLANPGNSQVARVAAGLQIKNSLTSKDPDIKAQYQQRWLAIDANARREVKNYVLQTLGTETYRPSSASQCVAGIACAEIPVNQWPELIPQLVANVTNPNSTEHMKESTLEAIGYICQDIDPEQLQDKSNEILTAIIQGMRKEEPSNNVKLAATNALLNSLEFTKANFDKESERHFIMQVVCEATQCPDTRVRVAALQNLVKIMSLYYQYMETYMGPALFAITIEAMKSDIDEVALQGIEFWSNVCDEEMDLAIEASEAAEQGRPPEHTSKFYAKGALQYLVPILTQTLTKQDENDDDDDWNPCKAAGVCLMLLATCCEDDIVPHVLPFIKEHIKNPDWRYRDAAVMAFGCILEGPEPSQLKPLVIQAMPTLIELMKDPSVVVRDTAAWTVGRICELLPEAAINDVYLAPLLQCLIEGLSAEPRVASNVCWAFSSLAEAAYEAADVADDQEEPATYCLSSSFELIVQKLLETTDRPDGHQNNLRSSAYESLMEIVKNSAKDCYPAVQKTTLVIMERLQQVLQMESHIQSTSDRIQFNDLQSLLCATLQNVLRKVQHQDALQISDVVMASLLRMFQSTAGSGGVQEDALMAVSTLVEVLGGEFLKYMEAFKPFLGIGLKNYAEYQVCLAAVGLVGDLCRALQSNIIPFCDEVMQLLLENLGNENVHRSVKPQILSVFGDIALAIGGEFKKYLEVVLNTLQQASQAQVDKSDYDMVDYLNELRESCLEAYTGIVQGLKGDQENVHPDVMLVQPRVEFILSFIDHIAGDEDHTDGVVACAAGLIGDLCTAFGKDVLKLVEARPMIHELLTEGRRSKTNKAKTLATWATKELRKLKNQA
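FRET biosensor Rango (snurportin 1 IBB between N-terminal EYFP and C-terminal Cerulean), 50 nM in PBS/1 mM DTT/0.02% Tween-20/0.1% BSA, preincubated 5 min RT with compound; 0.125 microM importin beta added, 45 min RT, CFP/YFP FRET ratio read.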
PKM2 activator = qHTS Assay for Activators of Human Muscle isoform 2 Pyruvate Kinase. Pyruvate kinase PKM (Homo sapiens), P14618. purified PKM2, Kinase-Glo ATP luminescence, activation; response scale: 0% is enzyme alone, no compound. Potency, µM (highest dose often 57.5 µM), without a hit: top-dose activation, hits mostly activators. 0.34% of 260,000 active; note: % is set by controls: 0 for no effect and ±100 for the full control effect; nearly all actives have a fitted effect of over 55% in size
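Purified hPK-M2 (>95%) run at intermediate activity with 0.1 mM ADP and 0.5 mM PEP in 50 mM imidazole pH 7.2, KCl, MgCl2; 1 h room temperature. ATP formed read by Kinase-Glo luminescence; normalized to uninhibited and no-enzyme controls.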
Tb PGK inh = qHTS Assay to Find Inhibitors of Phosphoglycerate Kinase | Phosphoglycerate kinase, glycosomal (Trypanosoma brucei brucei), P07378 | PGK/GAPDH coupled, Kinase-Glo luminescence, 60 min | Potency, µM (highest dose often 57.5 µM), for the others: top-dose activity change, negative = inhibition, usual class: inhibitors | 0.043% of 380,000 active | AID 602233, 2012; note: % is set by controls: 0 for no effect and ±100 for the full control effect; nearly all actives have a fitted effect of over 60% in size
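Recombinant glycosomal PGK reaction used 1,3-bisphosphoglycerate generated in-well by GAPDH (100nM final) in 100mM TEA pH 7.6, 5mM MgCl2, 0.01% Tween-20. After 60 minutes at room temperature, ATP was read by Kinase-Glo Plus luminescence end-point.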
ELG1 repair inh = qHTS screen for small molecules that inhibit ELG1-dependent DNA repair in human embryonic kidney (HEK293T) cells expressing luciferase-tagged ELG1; Potency, µM (titrated, usually from 46.1 µM), inactives show at the highest dose activity change, negative = inhibition, actives largely listed as inhibitors; AID 504467, 2011; HEK293T ELG1-luciferase reporter, luminescence, 16 h; DNA damage induced by 5-fluorouridine; 2.3% of 330,000 active; note: % is set by controls: 0 for no effect and ±100 for the full control effect; nearly all actives have a fitted effect of over 55% in size
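Step one: seed 2,000 cells per well. Step two: pin-transfer compound or DMSO alongside 5-fluorouridine. Step three: incubate 16 hr, 37 °C, 5% CO2. Step four: add ONE-Glo, wait 30 min, read luminescence.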
Tb PFK block = qHTS Assay to Find Inhibitors of T. brucei phosphofructokinase; ATP-dependent 6-phosphofructokinase (Trypanosoma brucei brucei), O15648; Potency, µM (highest dose often 57.5 µM), for the others: top-dose activity, negative = inhibition, most hits filed as inhibitors; T. brucei PFK, ADP-Glo luminescence; AID 485367, 2010; 0.17% of 330,000 active;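 note: 0% = uninhibited 1x PFK enzyme wells and -100% = no-enzyme wells; nearly all actives have a fitted effect of over 60% in size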
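1.25 nM PFK with 0.5 mM F6P and 0.1 mM ATP in 0.1 M TEA pH 8.0, 5 mM MgCl2, incubated 45 min at room temperature; ADP measured by ADP-Glo luminescence; compounds titrated up to 57 uM.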
Rango release inh = qHTS Assay for Inhibitors of RanGTP induced Rango (Ran-regulated importin-beta cargo) - Importin beta complex dissociation; 0.071% of 340,000 active; Potency, µM (doses to about 46.1 µM), for the others: at the highest dose activity change, negative = inhibition; Biochemical FRET Rango-importin beta, RanGTP-induced dissociation; calls by dose curve; note: % of control where 0% means no effect; nearly all actives have a fitted effect of over 45% in size
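Recombinant Rango FRET biosensor (EYFP–snurportin 1 IBB–cerulean CFP10) at 0.1 uM premixed with 0.25 uM importin beta in PBS, 1 mM DTT, 0.02% Tween-20, 0.1% BSA. Compound added 5 min; RanGTP-RCC1 (0.6 uM Ran, 2 mM GTP, 0.2 uM RCC1) then triggers release, read at 45 min.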
Starred values were filed as active, the others as inactive; i = inactive; ? = inconclusive; · = no result given. Unless noted, calls come from the whole dose curve; as a rule, active = well fitted curve in the direction sought with a large enough effect; inconclusive = small, poorly fitted or top-dose-only effect, or another doubt; inactive = no such curve, though single readings can be large; an effect the other way counts as inactive or inconclusive. Potency is the fitted concentration of half-maximal effect.

SMILES	Rango-impB inh	PKM2 activator	Tb PGK inh	ELG1 repair inh	Tb PFK block	Rango release inh
CCOCCOc1cccc(C(=O)NC(c2ccccc2)c2ccccc2)c1	-1%	-2%	-1%	-5%	0%	-1%
O=C(COC(=O)C12CC3CC(CC(C3)C1)C2)Nc1ccc([N+](=O)[O-])cc1Br	-5%	-7%	-3%	?	-3%	-11%
CCN(CC)c1ccc2c(c1)C(=O)N(C)C2=O	?	4%	3%	?	-14%	?
CN(CC(=O)Nc1ccc(F)c(F)c1F)c1ncnc2sccc12	-5%	3%	-21%	?	-24%	-1%
COc1ccc(C2NC(=O)NC(C)=C2[N+](=O)[O-])cc1 (stereo not given)	-3%	1%	2%	4%	2%	-13%
C#CCN(CC=C)C(=O)c1ccc2nc(C3CCCCC3)oc2c1	-1%	4%	-10%	?	3%	-3%
Cc1cccn2c(=O)c(/C=C(\C#N)C(=O)NCc3ccco3)c(N3CCCCC3)nc12	?	-6%	-1%	18µM*	3%	-29%
Cc1ccc(-c2nnc(Nc3ccc4c(c3)OCO4)c3ccccc23)cc1S(=O)(=O)NC(C)C	?	0%	-1%	15µM*	-11%	12%
N#Cc1ccc(CN2CCN(C(=O)c3ccc(S(=O)(=O)NCc4ccco4)cc3)CC2)cc1	4%	·	0%	?	0%	8%
COc1ccc(C(C)=O)cc1CN(c1ccccc1OC)S(=O)(=O)c1cccs1	1%	6%	i	?	5%	-1%
COc1cc(SC)ccc1C(=O)N(CC(=O)Nc1ccccc1Br)Cc1ccco1	4%	·	0%	-8%	-1%	-1%
Cc1ccc(C)c(N(C)S(=O)(=O)c2ccc3[nH]cc(C(=O)NC4CCCC4)c(=O)c3c2)c1	·	·	-7%	·	·	·
Cc1ccc(S(=O)(=O)N2CCN(c3cnn(C)c(=O)c3Cl)CC2)cc1	0%	20µM*	-1%	25%	3%	1%
Cc1nn(-c2ccccn2)c2c1C(c1ccccc1Cl)C1=C(N2)c2ccccc2C1=O (stereo not given)	0%	-2%	-9%	21µM*	-1%	0%
O=C(N=C1SCC(=O)N1c1ccccc1Cl)c1ccccc1	-3%	7%	2%	?	-2%	-5%
Cc1ccc(OCC(=O)Nc2c(Cl)ccc3nsnc23)cc1C	·	·	1%	·	·	·
COc1cc(OC)c2cc(C(=O)N/N=C/c3cccc(OC)c3O)[nH]c2c1	?	-1%	5%	?	2%	9%
C=C(C)Cn1c(SCC(=O)N/N=C/c2cccc(O)c2)nc2ccccc2c1=O	?	0%	-3%	21µM*	3%	-2%
O=C(Nc1ccc(F)cc1)Nc1ccccc1N1CCCCC1	-2%	-3%	-6%	13µM*	-7%	-6%
FC(F)(F)c1cc(N2CCOCC2)nc(-c2ccccc2)n1	3%	-4%	-9%	1%	-2%	-1%
COc1ccc(N(C)S(=O)(=O)c2cccc(C(=O)OCC(=O)N(C)c3ccccc3)c2)cc1	1%	·	-3%	16µM*	0%	-1%
c1ccc(-c2nc(N3CCOCC3)cc(N3CCOCC3)n2)cc1	-2%	-5%	-7%	15µM*	-1%	-6%
Cc1nc(N2CCN(c3ccccn3)CC2)c2c(C)c(C(=O)Nc3ccc(Cl)cc3)sc2n1	-3%	·	i	8.2µM*	-15%	-19%
O=C(CCCSc1nc2ccccc2[nH]1)N1CCN(c2ccccc2)CC1	5%	0%	-3%	23µM*	2%	-5%
COCC(=O)N(CCc1ccc(OC)c(OC)c1)Cc1cc2cc(C)ccc2nc1Cl	0%	-1%	-2%	16µM*	0%	1%
SMILES	Rango-impB inh	PKM2 activator	Tb PGK inh	ELG1 repair inh	Tb PFK block	Rango release inh
COc1ccc(N2C(=O)CC(Sc3nnc(-c4ccccc4)o3)C2=O)cc1 (stereo not given)	-2%	20µM*	-3%	12%	0%	-3%
O=C(CN(Cc1cccs1)C(=O)CSc1nnc(COc2ccccc2)o1)NC1CCCCC1	-1%	-5%	-3%	18µM*	0%	-4%
CCOc1ccccc1/C=C/c1onc(C)c1S(=O)(=O)N1CCC(C(=O)N(CC)CC)CC1	0%	·	11%	5.8µM*	-3%	10%
COc1ccccc1NC(=O)CC(c1ccc(OC(C)C)cc1)c1ccccc1OC (stereo not given)	-7%	-6%	2%	8.2µM*	1%	-4%
CCc1ccc(C(=O)c2cn(CC(=O)NCCc3ccc(OC)c(OC)c3)c3nc(C)ccc3c2=O)cc1	·	·	-7%	·	·	·
CCCN(C(=O)CSc1nnc(-c2ccoc2C)n1N)C1CCS(=O)(=O)C1 (stereo not given)	-1%	-2%	-2%	0.65µM*	-12%	4%
CCCc1nn2c(C)c(-c3ccccc3)nc2s1	·	·	-1%	·	·	·
COc1cc2c(cc1OC)CN(CCC(C)c1ccc(Cl)cc1)CC2 (stereo not given)	-2%	·	1%	·	·	-10%
CN(CC(=O)Nc1ccc(N2CCOCC2)cc1)C(=O)CCc1cc(C(C)(C)C)c(O)c(C(C)(C)C)c1	0%	·	-8%	5%	-1%	-6%
COC(=O)c1sc(N2CCN(c3ccc(Cl)cc3)CC2)nc1N	-1%	0%	-6%	23µM*	-4%	0%
Cn1c(=O)c2c(ncn2Cc2cc(-c3ccccc3)no2)n(C)c1=O	3%	0%	-3%	18µM*	-7%	5%
CN(C)S(=O)(=O)n1cc(/C=C(\NC(=O)c2ccccc2Cl)C(=O)N2CCOCC2)c2ccccc21	4%	·	-5%	?	-8%	1%
Cc1ccc(S(=O)(=O)N(C)C[C@H]2OCCCC[C@H](C)Oc3ccc(NC(=O)Nc4cccc5ccccc45)cc3C(=O)N([C@@H](C)CO)C[C@H]2C)cc1	·	·	4%	·	·	·
Cc1c(C(=O)Nc2ccc3c(c2)OCCO3)sc2nc(-c3ccccc3)cn12	2%	2%	·	13µM*	0%	-3%
CCCCOC(=O)c1ccc(Nc2nc3ccccc3c3nnc(C)n23)cc1	·	·	-10%	·	·	·
